Source: PubChem BioAssay AID1159580 (chemical genetic matrix, 2015)
Where “and” joins values, the source holds several entries; their conditions need not be identical. Equal entries are not always repeated. Among all 5,500 compounds or so, about 2,000 (36%) were called active. Roughly 18% stayed inconclusive and do not appear here. Rule as the data show it: active = normalized growth mostly below about 0.91 (no sharp cut-off); inconclusive = no clear call, values can overlap the other calls; inactive = mostly above about 0.92. This is one part of the list.

Test: chemical genetic growth profiling, strain panel (AID 1159580);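 also: tested at 20 µM; growth read once vehicle control cultures reached saturation at 30 °C; 1 = growth at the plate median or of vehicle wells; lower values mean less growth of the strain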
Details: growth OD

Measured: normalized growth

NS(=O)(=O)c1cc2c(cc1Cl)NC=NS2(=O)=O
inactive: S. cerevisiae deletion strains, locus YJR075W, strain HOC1, stronger effect = lower value 1.02 | S. cerevisiae deletion strains, locus YKL009W, strain mrt4, stronger effect = lower value 1.02 | S. cerevisiae deletion strains, locus YKL068W, stronger effect = lower value 0.998 | S. cerevisiae deletion strains, locus YKL085W, strain MDH1 (second series), stronger effect = lower value 0.998 | S. cerevisiae deletion strains, locus YKL085W, strain MDH1, stronger effect = lower value 0.998 | S. cerevisiae deletion strains, locus YKL160W, strain elf1, stronger effect = lower value 1.01 | S. cerevisiae deletion strains, locus YKL190W, strain CNB1, stronger effect = lower value 1.01 | S. cerevisiae deletion strains, locus YKR001C, strain vps1, stronger effect = lower value 0.988 | S. cerevisiae deletion strains, locus YKR026C, strain gcn3, stronger effect = lower value 0.98 | S. cerevisiae deletion strains, locus YKR091W, strain srl3, stronger effect = lower value 1.01 | S. cerevisiae deletion strains, locus YLL001W, strain dnm1, stronger effect = lower value 1.01 | S. cerevisiae deletion strains, locus YLL026W, stronger effect = lower value 0.99 | S. cerevisiae deletion strains, locus YLL041C, strain sdh2, stronger effect = lower value 1 | S. cerevisiae deletion strains, locus YLR027C, strain aat2, stronger effect = lower value 1.01 | S. cerevisiae deletion strains, locus YLR039C, strain RIC1, stronger effect = lower value 1.02 | S. cerevisiae deletion strains, locus YLR058C, strain SHM2, stronger effect = lower value 1.01 | S. cerevisiae deletion strains, locus YLR102C, strain apc9, stronger effect = lower value 0.99 | S. cerevisiae deletion strains, locus YLR113W, strain HOG1, stronger effect = lower value 0.939 | S. cerevisiae deletion strains, locus YLR221C, strain rsa3, stronger effect = lower value 0.994 | S. cerevisiae deletion strains, locus YLR258W, strain gsy2, stronger effect = lower value 1.01 | S. cerevisiae deletion strains, locus YLR262C, strain YPT6 (second series), stronger effect = lower value 1 | S. cerevisiae deletion strains, locus YLR262C, strain YPT6, stronger effect = lower value 1.02 | S. cerevisiae deletion strains, locus YLR268W, strain sec22, stronger effect = lower value 0.996 | S. cerevisiae deletion strains, locus YLR320W, strain mms22, stronger effect = lower value 0.988 | S. cerevisiae deletion strains, locus YLR330W, strain CHS5, stronger effect = lower value 1.01 | S. cerevisiae deletion strains, locus YLR342W, strain FKS1 (second series), stronger effect = lower value 1.02 | S. cerevisiae deletion strains, locus YLR342W, strain FKS1, stronger effect = lower value 0.999 | S. cerevisiae deletion strains, locus YLR357W, strain rsc2, stronger effect = lower value 0.985 | S. cerevisiae deletion strains, locus YLR370C, strain arc18, stronger effect = lower value 1 | S. cerevisiae deletion strains, locus YLR371W, strain rom2, stronger effect = lower value 0.997 | S. cerevisiae deletion strains, locus YLR384C, strain iki3, stronger effect = lower value 1.01 | S. cerevisiae deletion strains, locus YLR418C, strain cdc73, stronger effect = lower value 1.02 | S. cerevisiae deletion strains, locus YML016C, strain PPZ1, stronger effect = lower value 1 | S. cerevisiae deletion strains, locus YML032C, strain rad52, stronger effect = lower value 0.982 | S. cerevisiae deletion strains, locus YML120C, strain ndi1, stronger effect = lower value 0.994 | S. cerevisiae deletion strains, locus YML124C, strain tub3, stronger effect = lower value 0.996 | S. cerevisiae deletion strains, locus YMR058W, strain fet3, stronger effect = lower value 1 | S. cerevisiae deletion strains, locus YMR078C, strain ctf18, stronger effect = lower value 0.984 | S. cerevisiae deletion strains, locus YMR125W, strain sto1, stronger effect = lower value 0.998 | S. cerevisiae deletion strains, locus YMR129W, stronger effect = lower value 1 | S. cerevisiae deletion strains, locus YMR205C, strain PFK2, stronger effect = lower value 1 | S. cerevisiae deletion strains, locus YMR223W, strain ubp8, stronger effect = lower value 1 | S. cerevisiae deletion strains, locus YMR231W, strain pep5, stronger effect = lower value 0.999 | S. cerevisiae deletion strains, locus YMR263W, strain SAP30, stronger effect = lower value 1.02 and 0.996 | S. cerevisiae deletion strains, locus YMR307W, strain GAS1, stronger effect = lower value 0.978 and 1.01 | S. cerevisiae deletion strains, locus YNL067W, strain RPL9B, stronger effect = lower value 1.01 | S. cerevisiae deletion strains, locus YNL071W, strain lat1, stronger effect = lower value 0.999 | S. cerevisiae deletion strains, locus YNL128W, strain TEP1, stronger effect = lower value 1.02 | S. cerevisiae deletion strains, locus YNL153C, strain GIM3, stronger effect = lower value 1.02 | S. cerevisiae deletion strains, locus YNL175C, strain NOP13, stronger effect = lower value 0.975 | S. cerevisiae deletion strains, locus YNL183C, strain NPR1, stronger effect = lower value 0.907 | S. cerevisiae deletion strains, locus YNL197C, strain WHI3, stronger effect = lower value 0.969 | S. cerevisiae deletion strains, locus YNL209W, strain ssb2, stronger effect = lower value 1.01 | S. cerevisiae deletion strains, locus YNL224C, strain SQS1, stronger effect = lower value 0.987 | S. cerevisiae deletion strains, locus YNL233W, strain BNI4, stronger effect = lower value 1.02 | S. cerevisiae deletion strains, locus YNL248C, strain rpa49, stronger effect = lower value 1.04 | S. cerevisiae deletion strains, locus YNL250W, strain rad50, stronger effect = lower value 0.989 | S. cerevisiae deletion strains, locus YNL271C, strain bni1, stronger effect = lower value 0.982 | S. cerevisiae deletion strains, locus YNL298W, strain CLA4, stronger effect = lower value 1 | S. cerevisiae deletion strains, locus YNL307C, strain MCK1, stronger effect = lower value 1.01 | S. cerevisiae deletion strains, locus YNL322C, strain KRE1 (second series), stronger effect = lower value 1.01 | S. cerevisiae deletion strains, locus YNL322C, strain KRE1, stronger effect = lower value 1.01 | S. cerevisiae deletion strains, locus YNR049C, strain mso1, stronger effect = lower value 1.01 | S. cerevisiae deletion strains, locus YNR052C, strain pop2, stronger effect = lower value 0.996 | S. cerevisiae deletion strains, locus YOL006C, strain TOP1, stronger effect = lower value 1.05 | S. cerevisiae deletion strains, locus YOL012C, strain htz1 0.596 | S. cerevisiae deletion strains, locus YOL147C, strain pex11, stronger effect = lower value 1 | S. cerevisiae deletion strains, locus YOR001W, strain rrp6, stronger effect = lower value 1.02 | S. cerevisiae deletion strains, locus YOR061W, strain CKA2, stronger effect = lower value 1.01 | S. cerevisiae deletion strains, locus YOR069W, strain VPS5, stronger effect = lower value 1 | S. cerevisiae deletion strains, locus YOR070C, strain gyp1, stronger effect = lower value 1.01 | S. cerevisiae deletion strains, locus YOR080W, strain dia2, stronger effect = lower value 0.986 | S. cerevisiae deletion strains, locus YOR083W, strain WHI5 (second series), stronger effect = lower value 0.968 | S. cerevisiae deletion strains, locus YOR083W, strain WHI5, stronger effect = lower value 0.989 | S. cerevisiae deletion strains, locus YOR106W, strain vam3, stronger effect = lower value 1 | S. cerevisiae deletion strains, locus YOR136W, strain idh2, stronger effect = lower value 0.999 | S. cerevisiae deletion strains, locus YOR144C, strain elg1, stronger effect = lower value 0.998 | S. cerevisiae deletion strains, locus YOR184W, strain ser1, stronger effect = lower value 1 | S. cerevisiae deletion strains, locus YOR231W, strain MKK1, stronger effect = lower value 0.979 | S. cerevisiae deletion strains, locus YOR265W, strain rbl2, stronger effect = lower value 1 | S. cerevisiae deletion strains, locus YOR270C, strain vph1, stronger effect = lower value 1.02 | S. cerevisiae deletion strains, locus YOR290C, strain snf2, stronger effect = lower value 0.996 | S. cerevisiae deletion strains, locus YOR316C, strain cot1, stronger effect = lower value 1 | S. cerevisiae deletion strains, locus YPL051W, strain arl3, stronger effect = lower value 1 | S. cerevisiae deletion strains, locus YPL055C, strain LGE1, stronger effect = lower value 1.04 and 0.991 | S. cerevisiae deletion strains, locus YPL078C, strain atp4, stronger effect = lower value 1 | S. cerevisiae deletion strains, locus YPL106C, strain sse1, stronger effect = lower value 1.01 | S. cerevisiae deletion strains, locus YPL240C, strain hsp82, stronger effect = lower value 1 | S. cerevisiae deletion strains, locus YPL241C, strain CIN2, stronger effect = lower value 1.01 | S. cerevisiae deletion strains, locus YPL256C, strain CLN2, stronger effect = lower value 0.932 | S. cerevisiae deletion strains, locus YPR119W, strain clb2, stronger effect = lower value 0.997 | S. cerevisiae deletion strains, locus YPR141C, strain kar3, stronger effect = lower value 0.997 | S. cerevisiae deletion strains, locus YPR163C, strain tif3, stronger effect = lower value 0.998 | S. cerevisiae deletion strains, locus YPR167C, strain met16, stronger effect = lower value 1 | S. cerevisiae deletion strains, strain wtn01, stronger effect = lower value 1 | S. cerevisiae strains, strain wild type, stronger effect = lower value 1.02
